Source: PubChem
A selection: hits, their analogues and other compounds. The true share with any hit is near 4.4%.
PfHsp90 set2: growth inhibition of PfHsp90-expressing yeast, primary screen, antimalarial PfHsp90 inhibitor project, S. cerevisiae, BacTiter-Glo luminescence, single point, set 2; 0.32% of 310,000 active; AID 504621, 2011; inhibition, % at 9.4 µM; BacTiter-Glo ATP, 48 h; yeast lacking PDR1 and PDR3 efflux regulators;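 active means every replicate shows inhibition above about 80%, whatever the replicate mean, limit read from the data; inconclusive means mean inhibition reaches the set limit but some replicate falls short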
SKKanGAS inh: S. pyogenes SKKanGAS growth inhibitors in kanamycin, primary screen, streptokinase expression inhibitor project, SKKanGAS strain, BacTiter-Glo luminescence; 6 h; inhibition, % at 7.5 µM; 1.3% of 300,000 active;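 active means mean replicate score, as percent of positive control median, at least 50; inconclusive means mean below 50 but one replicate at or above 50; inactive means mean and every replicate below 50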;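 further: strain carries kanamycin resistance gene driven by streptokinase promoter and grows in 40 µg/ml kanamycin; loss of luminescence reflects streptokinase promoter inhibition or plain growth inhibition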
tim10-1 inh: growth inhibitors of tim10-1 mutant yeast, primary screen, luminescence, uHTS | S. cerevisiae tim10-1 ts strain growth, BacTiter-Glo, 24 h | 2.2% of 330,000 active | inhibition, % at 20 µM;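 active means inhibition of at least 40%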;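 further: mutant grown at 25 °C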
TIM10 inh: growth inhibitors of isogenic TIM10 control yeast, primary screen, counter-screen for tim10-1 yeast inhibitor project, luminescence, uHTS; inhibition, % at 10 µM; S. cerevisiae TIM10 strain growth, BacTiter-Glo luminescence, 24 h; 1.4% of 330,000 active;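 active means inhibition of 40% or more at the single tested concentration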;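 further: wild-type TIM10 isogenic control strain grown at permissive 25 °C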
tim23-1 inh: growth inhibitors of tim23-1 mutant yeast, primary screen, luminescence, uHTS. S. cerevisiae tim23-1 growth, BacTiter-Glo luminescence, 24 h. inhibition, % at 20 µM. 1.3% of 330,000 active. AID 463212, 2010;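 active means growth inhibition of the mutant yeast at or above 50%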;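 further: temperature-sensitive mutant grown at 25 °C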
tim10-1 confirm: growth inhibitors of tim10-1 mutant yeast, confirmation, single concentration, luminescence, S. cerevisiae; AID 463213, 2010; inhibition, % at 20 µM; 56% of 7,400 active; S. cerevisiae tim10-1 ts strain growth, BacTiter-Glo, 24 h; shares compounds with tim10-1 inh;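 active means inhibition of yeast growth at or above a set limit in either of two repeat tests at 20 µM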;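 further: tim10-1 mutant grown at permissive 25 °C to find synthetic lethal compounds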
TIM10 conf: growth inhibitors of wild-type TIM10 yeast, confirmation, counter-screen for tim10-1 synthetic lethality project, single concentration, luminescence, S. cerevisiae; inhibition, % at 10 µM; 63% of 4,600 active; AID 463215, 2010; S. cerevisiae tim10 strain growth, BacTiter-Glo luminescence, 24 h; shares compounds with TIM10 inh;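 active means inhibition of yeast growth at or above a set limit in either of two replicates at 10 µM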; further: this counterscreen used the strain with wild-type TIM10
tim23-1 conf: tim23-1 mutant yeast growth inhibitors, confirmation, luminescence, single concentration; shares compounds with tim23-1 inh; S. cerevisiae tim23-1 growth, BacTiter-Glo luminescence, 24 h; inhibition, % at 20 µM; 83% of 4,400 active; AID 463218, 2010;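 active means inhibition above about 39% in either of two replicate wells at 20 µM, limit read from the data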;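 further: temperature-sensitive tim23-1 mutant grown at 25 °C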
Large screens that a line does not name were inactive (follow-up assays come after a bar, where shown).

CCOC(=O)Cn1cnc2c(cnn2-c2ccccc2)c1=O	none
O=C(CCc1ccc(Oc2cc([N+](=O)[O-])cc([N+](=O)[O-])c2)cc1)N1CCCCCC1	tim10-1 inh 42.7, TIM10 inh 44.6, tim23-1 inh 51.0 | tim10-1 confirm 38.5 | TIM10 conf 42.2 | tim23-1 conf 50.5
CCc1nc2ccccc2c2nc3ccccc3n12	tim10-1 inh 58.8, TIM10 inh 44.1, tim23-1 inh 51.2 | tim10-1 confirm 46.5 | TIM10 conf inactive | tim23-1 conf 48.5
C[C@@H](NC(=O)c1[nH]cnc1C(=O)Nc1cccc(Cl)c1)c1ccccc1	none (no result: PfHsp90 set2, SKKanGAS inh)
Oc1cc2c(cc1C(c1ccc(Cl)c(Cl)c1)N1CCCC1)OCO2 (stereo not drawn)	tim10-1 inh 49.8, tim23-1 inh 63.3 | tim10-1 confirm 38.6 | tim23-1 conf 45.0
Fc1cccc(Nc2ncnc3[nH]ncc23)c1	none
O=C(C[n+]1cn(C(F)F)c2ccccc21)c1ccc(Br)cc1	tim10-1 inh 64, TIM10 inh 72, tim23-1 inh 55 | tim10-1 confirm 65 | TIM10 conf 65 | tim23-1 conf inactive
COc1ccc(-c2cccc(C3CC=CC4C3C(=O)N(Cc3ccccc3)C4c3ccc(OC)c(Cl)c3)c2)cc1 (stereo not drawn)	tim10-1 inh 49.2, TIM10 inh 67.0, tim23-1 inh 58.2 | tim10-1 confirm 36.8 | TIM10 conf inactive | tim23-1 conf 61.7
N#Cc1sc(NCc2cccc(Cl)c2)nc1Cl	tim10-1 inh 58.4, TIM10 inh 43.8, tim23-1 inh 69.1 | tim10-1 confirm 48.9 | TIM10 conf 43.2 | tim23-1 conf 57.5
Cc1cc(C)c2cc(C)c(SCC(=O)NCc3ccco3)nc2c1	tim10-1 inh 43.8, tim23-1 inh 50.2 | tim10-1 confirm 43.0 | tim23-1 conf 56.0
NC(CCCCc1ccccc1)c1cccc2ccccc12 (stereo not drawn)	none (no result: PfHsp90 set2)
CC(C)(C)c1nn(-c2ccccc2)c2[nH]c(=O)c(CNc3ccc4c(c3)OCCO4)cc12	PfHsp90 set2 121.0, tim10-1 inh 67.8, TIM10 inh 56.3, tim23-1 inh 82.9 | tim10-1 confirm 64.8 | TIM10 conf 43.5 | tim23-1 conf 82.9
N/C(Cc1ccc([N+](=O)[O-])cc1)=N\OC(=O)c1ccccc1F	tim10-1 inh 72, TIM10 inh 64, tim23-1 inh 59 | tim10-1 confirm 72 | TIM10 conf 52 | tim23-1 conf 54
O=C(O)C1C2OC3C(OC(=O)C31)C2Br (stereo not drawn)	none (no result: SKKanGAS inh, tim10-1 inh, TIM10 inh, tim23-1 inh)
CCCCC(=O)Nc1nnc(CCc2ccccc2)s1	none
O=C(Cc1ccc(Cl)cc1)NNC(=S)NC(=O)c1cccnc1	none
C=CCc1cc(OC)ccc1OCCCCn1cncn1	none
Cc1cc(C)cc(-n2c(C)cc(C(=S)N3CCOCC3)c2C)c1	none
O=c1c2ccccc2cnn1-c1ccc2ccccc2c1	none (no result: PfHsp90 set2)
S=c1[nH]nc(C2CCCCC2)n1/N=C/C=C/c1ccccc1	tim10-1 inh 54.0, tim23-1 inh 57.4 | tim10-1 confirm inactive | tim23-1 conf inactive
CCOC(OCC)c1cn(Cc2ccc3c(c2)C(=O)c2ccccc2C3=O)nn1	tim10-1 inh 43.9, tim23-1 inh 61.3 (no result: PfHsp90 set2) | tim10-1 confirm inactive | tim23-1 conf 78.2
CCCCOc1ccc(C(=O)CCN2CCCCC2)cc1	tim10-1 inh 46.6, tim23-1 inh 50.0 | tim10-1 confirm inactive | tim23-1 conf 66.5
CC1(C)COC(/C=C/c2cccc([N+](=O)[O-])c2)=N1	tim10-1 inh 60, TIM10 inh 47, tim23-1 inh 59 | tim10-1 confirm 43 | TIM10 conf 46 | tim23-1 conf 40
O=C(O)c1cnc(-c2ccccc2)nc1Sc1ccc(Cl)cc1Cl	SKKanGAS inh inconclusive, tim10-1 inh 53.5, tim23-1 inh 51.0 (no result: PfHsp90 set2) | tim10-1 confirm inactive | tim23-1 conf inactive
CCN(CC)S(=O)(=O)c1ccc(N2CCCCC2)c(NC(=O)C2CCN(C(=O)c3ccc(F)cc3)CC2)c1	none
COCCN(C(=O)C1CC1)c1nnc(-c2ccc(C)cc2)s1	none
CSc1oc(-c2ccco2)nc1S(=O)(=O)c1ccccc1	none
COc1ccc(/C=C(\C#N)C(=O)Nc2cccc3ncccc23)cc1OC	none
Cc1cccc(C(=O)N/N=C/c2cc(Br)c(Br)o2)c1	tim10-1 inh 40.8, TIM10 inh 44.9, tim23-1 inh 60.5 | tim10-1 confirm inactive | TIM10 conf inactive | tim23-1 conf 76.4
O=C(Nc1ccccc1)c1nnsc1S(=O)c1ccc(Cl)cc1 (stereo not drawn)	PfHsp90 set2 106.3, SKKanGAS inh 73.0, tim10-1 inh 92.4, TIM10 inh 93.6, tim23-1 inh 55.6 | tim10-1 confirm 91.8 | TIM10 conf 98.3 | tim23-1 conf 97.5
CC(=O)NC(C)c1cc(Cl)c2cccnc2c1O (stereo not drawn)	tim10-1 inh 40.8, tim23-1 inh 53.4 (no result: SKKanGAS inh) | tim10-1 confirm inactive | tim23-1 conf inactive
CNc1nc(SCc2ccccc2Cl)nc2c1CCCC2	tim10-1 inh 41.9, TIM10 inh 46.3, tim23-1 inh 54.3 | tim10-1 confirm 42.9 | TIM10 conf 44.7 | tim23-1 conf 59.7
O=c1oc2cc(Oc3c([N+](=O)[O-])cc(C(F)(F)F)cc3[N+](=O)[O-])ccc2c2c1CCCC2	tim10-1 inh 71.9, TIM10 inh 68.5, tim23-1 inh 75.9 (no result: PfHsp90 set2) | tim10-1 confirm 64.6 | TIM10 conf 73.5 | tim23-1 conf 78.7
O=[N+]([O-])c1ccc(-c2csc(N3CCc4ccccc4C3)n2)cc1	none
C/C(CCc1oc2ccc(Br)cc2c1-c1ccc(C)o1)=N/O	none
N/C(=N\OC(=O)c1ccc(Cl)cc1Cl)c1ccccc1	tim10-1 inh 62, TIM10 inh 87, tim23-1 inh 82 | tim10-1 confirm 55 | TIM10 conf 84 | tim23-1 conf 78
CN1C(C(=O)NCc2ccc(OC(F)(F)F)cc2)CC2Cn3c(nc4cc5ccccc5cc43)C21 (stereo not drawn)	none
